According to PubChem BioAssay AID1851 (National Center for Advancing Translational Sciences (NCATS), 2009):
Several values for one entry are separate records, joined by “and”; a condition that tells them apart may be missing. Identical values can stand only once. Screen size: about 16,000 compounds; about 5,100 (32%) were called active. Not shown: some 25% with an inconclusive outcome. Calls follow the shape of the dose curve; as a rule, active = well fitted curve in the direction sought with a large enough effect; inconclusive = small, poorly fitted or top-dose-only effect, or effect the other way; inactive = no such curve, though single readings can be large or run the other way. Some of the results follow.

target: Cytochrome P450 3A4 (Homo sapiens) (UniProt P08684); assay: Cytochrome panel assay with activity outcomes; conditions: recombinant CYP, pro-luciferin dealkylation, luminescence, p450-cyp3a4; series mostly up to 57.1 µM; activity, negative = inhibition: at the top concentration
% is scaled to controls: 0 for no effect and ±100 for the full control effect.

Chain of Cytochrome P450 3A4 (Homo sapiens) (P08684 whole entry, looked up): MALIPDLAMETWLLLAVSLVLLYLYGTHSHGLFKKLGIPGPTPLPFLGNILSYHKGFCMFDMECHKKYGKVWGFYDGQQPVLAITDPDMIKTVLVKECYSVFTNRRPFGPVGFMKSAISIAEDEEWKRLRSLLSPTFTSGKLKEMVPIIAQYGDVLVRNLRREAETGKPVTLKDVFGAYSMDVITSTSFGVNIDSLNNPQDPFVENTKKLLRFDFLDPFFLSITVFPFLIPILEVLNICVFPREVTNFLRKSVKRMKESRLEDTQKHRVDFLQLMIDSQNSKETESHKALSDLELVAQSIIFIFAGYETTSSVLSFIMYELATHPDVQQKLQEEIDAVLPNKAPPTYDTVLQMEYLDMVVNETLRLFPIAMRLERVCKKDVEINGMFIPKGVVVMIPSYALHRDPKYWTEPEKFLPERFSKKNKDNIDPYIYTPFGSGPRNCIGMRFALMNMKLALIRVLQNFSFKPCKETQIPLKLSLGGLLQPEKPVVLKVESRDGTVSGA

Structure (SMILES)	activity, negative = inhibition	AC50
Cc1nc(SCC(=O)Nc2ccc(N3CCOCC3)cc2)nc(C)c1C		14.1 µM (active)
Cc1cc(Cl)ccc1OCCCC(=O)N1CCN(C)CC1		12.6 µM (active)
COc1ccc(/C=N/NC(=O)c2cccc([N+](=O)[O-])c2)cc1OS(=O)(=O)c1ccc(C)cc1	-20.3% [at 2.29 µM] (inactive)	
CC1CCCC(n2c(=S)[nH]c3ccccc3c2=O)C1C (stereo not drawn)		7.94 µM (active)
COC(=O)C/C=C\[C@@H](C)[C@@H](/C=N\O[C@@H](C)c1cn([C@H](CO)Cc2ccccc2)nn1)NS(=O)(=O)c1ccc(C)cc1		3.98 µM (active) and 2 µM (active)
C=CCn1c(SCC(=O)N2CCc3ccccc3C2)nc2ccccc2c1=O		2.51 µM (active)
O=C(O)[C@H](/C=C\c1ccccc1)c1ccccc1	-11.9% [at 11.4 µM] (inactive)	
CCN(CC)c1ccc(NC(=O)c2cccc(F)c2)c(C)c1	2.35% [at 2.29 µM] (inactive)	
CSC1=N/C(=C\c2ccc(Br)o2)C(=O)S1	-3.65% [at 11.4 µM] (inactive)	
Clc1ccccc1-c1nccc(-n2ccnc2)n1		1.26 µM (active)
Cc1ccc(Nc2ccc(-n3ccnc3)nn2)cc1C		0.0794 µM (active)
O=C(NCCCN1CCCC1=O)c1ccc(CNS(=O)(=O)c2ccc(F)cc2)cc1	-13.5% [at 11.4 µM] (inactive)	
O=C(O)[C@@H](O)[C@@H](O)[C@@H](O)[C@@H](O)C(=O)O (tested in a mixture with another compound)	-10.1% [at 25.6 µM] (inactive)	
NCCCCCCNS(=O)(=O)c1cccc2c(Cl)cccc12		3.98 µM (active) and 2.51 µM (active)
COc1ccc(/C(C)=N/NC(=O)c2ccc(N(C)C)cc2)cc1	-29.1% (inactive)	
COc1ccc(/C=N\NC(=O)O)cc1	-13.4% [at 11.4 µM] (inactive)	
CC(C)=NO[C@@H](C)c1cn([C@@H]2COC[C@@H]2O)nn1	-6.38% [at 11.4 µM] (inactive)	
COCCNc1cc(-c2c(C)noc2C)ncn1	10.1% (inactive)	
CNc1cc(N2CCCCCC2)ccc1[N+](=O)[O-]	-20.1% [at 2.29 µM] (inactive)	
Cn1c(-c2sc(=S)n(-c3ccccc3)c2N)nc2ccccc21		4.47 µM (active)
O=CN1CCN(C[C@H](O)CN2CCCCC2)CC1	-4.95% [at 11.4 µM] (inactive)	

Structure (SMILES)	activity, negative = inhibition	AC50
CS(=O)(=O)Nc1cccc(-c2ccc3ncnc(NCc4cccs4)c3c2)c1		3.16 µM (active)
CCOc1ccc(N2CC(C(=O)NCc3cccc(C)c3)CC2=O)cc1 (stereo not drawn)		7.94 µM (active)
COc1ccc(C(=O)COC(=O)c2ccc(NC(=O)c3ccccc3)cc2)cc1	7.44% (inactive)	
O=C(O)c1cc2c(o1)CCC/C2=N\O	-14.2% (inactive)	
C/C(=N\[N+](C)(C)C)c1ccc(C)c(C)c1	-5.81% [at 11.4 µM] (inactive)	
CCN(CC)C(=O)Cn1cnc([N+](=O)[O-])n1	-15.3% (inactive)	
CC(C)(C)NC[C@@H](O)c1ccc(O)c(CO)n1	2.12% [at 11.4 µM] (inactive)	
Cc1c(/N=C/c2ccco2)n(Cc2ccccc2)c2ccccc12		7.08 µM (active)
CCCC[C@H]1C[C@@H]1[C@@H]1N(P(=O)(c2ccccc2)c2ccccc2)C[C@@](O)(c2ccccc2)CC12CC2		2 µM (active)
O=C(COc1ccccc1-c1ccccc1)N/N=C/c1cccc2ccccc12	1.08% [at 2.29 µM] (inactive)	
Clc1ccc2c(NC3CCC(N4CCCCC4)CC3)ccnc2c1 (stereo not drawn)	-1.29% [at 11.4 µM] (inactive)	
Cc1ccc(S(=O)(=O)Oc2cc(N)c3c(n2)CCC3)cc1	-14.1% [at 11.4 µM] (inactive)	
O=C(O)/C(=C\c1ccc(O)cc1)c1cccc2ccccc12	-2.12% [at 11.4 µM] (inactive)	
Cc1cccc2nc(C(F)(F)F)nc(=O)n12	0.743% [at 2.29 µM] (inactive)	
CCCCN1C(=O)C(NC(=O)C2CC2)(C(F)(F)F)C2=C1CC(C)(C)CC2=O (stereo not drawn)	5.27% [at 2.29 µM] (inactive)	
Cc1cc(Cl)ccc1OCC(=O)N/N=C1\CCCc2ccccc21		12.6 µM (active)
Cc1ccc(NC(=O)CCC(=O)c2ccc(F)cc2)cc1Cl		12.6 µM (active)
O=C(O)CCCc1ccc2ccccc2c1	-5.59% [at 11.4 µM] (inactive)	
CCC/C=C(\CCC)C(NS(=O)(=O)c1cccc2cccnc12)c1ccc(-c2ccccc2)cc1 (stereo not drawn)		3.16 µM (active)
CCOC(=O)C(NC(C)=O)C(OC(C)=O)c1cccc(N(CCO)CCO)c1 (stereo not drawn)	-20.2% (inactive)	
CCCCNC(=O)CSc1nc2ccccc2c(=O)n1CCNC(C)=O		25.1 µM (active)

Structure (SMILES)	activity, negative = inhibition	AC50
NCCCCCCCCCCNS(=O)(=O)c1cccc2c(Cl)cccc12		2.51 µM (active)
CCOC(=O)N1CCN(C(=O)c2ccc(NC(C)=O)cc2)CC1	-1.46% [at 2.29 µM] (inactive)	
CC(C)CO/N=C1/C[C@@H](O)[C@@H](O)[C@@H]2[C@@H]3C(=O)N(C[C@@H]4CCCO4)C(=O)[C@H]3CC[C@@H]12	-19.4% [at 11.4 µM] (inactive)	
CSc1ccc(CNc2ccc(C)c(C)c2)cc1		12.6 µM (active)
Cc1cccc(/C(N)=N/OC(=O)CCCN2C(=O)c3ccccc3C2=O)c1		4.47 µM (active)
CCN1C(=O)[C@H]2[C@H]3[C@H](O)[C@H](O)C/C(=N/O[C@@H]4O[C@@H](COC(C)=O)[C@@H](OC(C)=O)[C@@H](OC(C)=O)[C@H]4OC(C)=O)[C@@H]3CC[C@@H]2C1=O	-19.3% [at 11.4 µM] (inactive)	
COc1cccc(-c2cc(NCc3cccnc3)ncn2)c1		3.98 µM (active)
CC[C@@]1(O)C(=O)OCc2c1cc1n(c2=O)Cc2cc3c(CN(C)C)c(O)ccc3nc2-1	-2.47% [at 11.4 µM] (inactive)	
CCOC(=O)Cc1csc(NC(=O)c2ccc(Cl)nc2)n1		14.1 µM (active)
Cn1c(N)c(C(=O)CSc2ccc3c(c2)OCCO3)c(=O)n(C)c1=O		5.62 µM (active)
CCC(=O)Nc1cc(-c2nn(C)c(=O)c3ccccc23)ccc1N1CCCCC1	-26.6% (inactive)	
COCC(C)n1c(C)cc(C(=O)CSc2nnc(Nc3ccccc3F)s2)c1C (stereo not drawn)		1.58 µM (active)
CC(C)(C)[Si](C)(C)c1c2c(nc3ccc(OCc4ccccc4)cc13)-c1cccc(=O)n1C2		15.8 µM (active)
CCNc1ccc(Br)cc(C(=O)/C=C/c2ccc3c(c2)OCO3)c1=O		17.8 µM (active)
NS(=O)(=O)c1ccc(N=Nc2ccc[nH]c2=O)cc1	-13.7% [at 11.4 µM] (inactive)	
COc1ccc(N2CCN(C(=N)/C(C(C)=O)=C(\C)O)CC2)cc1	-4.11% [at 2.29 µM] (inactive)	
O=S(=O)(c1cnccc1N1CCN(/N=C/c2ccccc2)CC1)N1CCCCC1		0.891 µM (active)
Cn1c(=O)c2cc(S(=O)(=O)NCCC(=O)N3CC=C(c4ccccc4)CC3)ccc2n(C)c1=O		10 µM (active)
COC(=O)\C(C(C)=O)=C(/C=C/C=C/C=C/N(C)C)N(C)C	1.83% [at 2.29 µM] (inactive)	
Cn1c(=O)c(-c2ccc(Cl)cc2)nc2cncnc21	-13.1% (inactive)	
O=C1OCCC=C1[C@@H](O)CCc1ccccc1	-19.7% [at 11.4 µM] (inactive)	

Structure (SMILES)	activity, negative = inhibition	AC50
Cn1c(=O)c2c(nc(C(=N)SCC(=O)O)n2C)n(C)c1=O	-27.7% [at 11.4 µM] (inactive)	
COc1ccc(-c2cc([C@H](O)[C@@H]3CCCCN3)c3ccccc3n2)cc1	-6.63% [at 11.4 µM] (inactive)	
CC[C@](N)(C(=O)O)C(C)C	-7.26% [at 11.4 µM] (inactive)	
Cc1ccc(OCC(=O)Nc2ccc(Cl)cc2)c(-n2nc3ccccc3n2)c1	-10.5% [at 2.29 µM] (inactive)	
Cc1cc(C(=O)CSc2nnc(-c3ccccc3)o2)c(C)n1CC1COc2ccccc2O1 (stereo not drawn)		2.24 µM (active)
CCc1c(C(C)O)oc2ccc3c(C)cc(=O)oc3c12 (stereo not drawn)	7.59% [at 2.29 µM] (inactive)	
Cc1ccc(S(=O)(=O)N2CCC(C(=O)O)(c3ccccc3)CC2)cc1	12.2% [at 11.4 µM] (inactive)	
COc1ncc2nc(C)c(=O)n(CCC#N)c2n1	-17.2% (inactive)	
CC1CCCCN1c1nc(-c2ccncc2)nc2ccccc12 (stereo not drawn)		0.631 µM (active)
C[C@@H]1/C=C\CC(=O)OC[C@H](C)C(=O)N2CCC[C@@H]2C(=O)OC1	-18.8% [at 11.4 µM] (inactive)	
CC1=C(\C=C/C(C)=C/C=C\C(C)=C\C(=O)O)C(C)(C)CCC1	-19.6% [at 25.6 µM] (inactive)	
C[C@@]1(C(=O)O)CCC[C@@H]1C(=O)O	-5.72% [at 11.4 µM] (inactive)	
Oc1ccc(Cn2c(-c3ccc(O)cc3)nc3ccccc32)cc1	-21.1% [at 11.4 µM] (inactive)	
O=C(Cc1ccccc1)NC(NC(=S)Nc1cc(Cl)ccc1Cl)C(Cl)(Cl)Cl (stereo not drawn)		4.47 µM (active)
O=C(O)C[C@@H](C(=O)O)c1ccccc1[N+](=O)[O-]	0.874% [at 11.4 µM] (inactive)	
COc1cc2c(cc1OC)C(C(=O)Nc1ccccn1)C(c1cccnc1)N(C)C2=O (stereo not drawn)	-22% [at 11.4 µM] (inactive)	
CCN1CCCC1CNC(=O)C(=O)Nc1ccccc1OC (stereo not drawn)	-20.6% (inactive)	
CCCCC(=O)Nc1nnc(SCC(=O)NC2CCCC2)s1	-12.4% [at 2.29 µM] (inactive)	
O=S(=O)(NCCCCCCc1ccccc1)c1cccc2c(Cl)cccc12		2.51 µM (active)
Cc1c(C=NCCOCc2ccccc2)cnn1C	-18.1% (inactive)	
